# Compounds with a hit are over-represented: about 1.7% of the library has one in this group of screens.
# GLP-1R inv ag – GLP-1 receptor (human) inverse agonism | actives 1.6% (n = 410,000) | AID 624417 | P43220 | Potency, µM (series often up to 38.3 µM), inactives show at the highest dose activity change, negative = inhibition, usual class: inhibitors | HEK293 GLP-1R CRE-luciferase, luminescence, 24 h; GLP-1R form is constitutively active; further: on the % scale 0 is the no-effect control and ±100 the full control effect; nearly all actives have a fitted effect of over 55% in size
# Target sequence (P43220 whole entry, looked up): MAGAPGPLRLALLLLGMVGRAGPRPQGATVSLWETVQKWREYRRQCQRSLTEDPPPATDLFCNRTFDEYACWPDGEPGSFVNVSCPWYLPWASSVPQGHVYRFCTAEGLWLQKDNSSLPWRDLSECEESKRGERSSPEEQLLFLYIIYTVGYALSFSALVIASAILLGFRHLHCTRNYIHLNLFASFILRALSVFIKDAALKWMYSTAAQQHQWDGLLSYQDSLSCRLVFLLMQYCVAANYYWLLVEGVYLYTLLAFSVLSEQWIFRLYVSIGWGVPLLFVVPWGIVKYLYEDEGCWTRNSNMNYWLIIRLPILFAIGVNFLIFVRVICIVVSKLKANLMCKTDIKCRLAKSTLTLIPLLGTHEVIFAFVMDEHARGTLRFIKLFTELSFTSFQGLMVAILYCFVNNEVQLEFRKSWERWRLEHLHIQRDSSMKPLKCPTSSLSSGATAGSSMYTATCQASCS
#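 Seeding at 200 cells/uL, 12 h culture, 24 hr compound treatment, then luciferase reagent and a luminescence read; cells are HEK293 stably expressing a constitutively active GLP-1R plus cAMP-responsive luciferase.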
# GLP1R ag – GLP-1 receptor (human) agonism; Potency, µM (series often up to 45.6 µM), inactives show at the top dose activation, hits mostly activators; HEK293 GLP-1R CRE-luciferase, luminescence, 4-6 h; cells express a hypersensitive GLP-1R form; actives 0.007% (n = 380,000); further: % of control where 0% means no effect
# GLP1R cytotox – cytotoxicity counter-screen for GLP-1 receptor inverse agonists; HEK293 cAMP-luciferase reporter cells, luminescence, 24 h; Potency, µM (doses to about 38.3 µM), without a hit: top-dose activity change, negative = inhibition, usual class: inhibitors; actives 0.13% (n = 410,000); AID 624418;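 further: loss of luciferase light is scored as toxicity; on the % scale 0 is the no-effect control and ±100 the full control effect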
#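 Luminescence readout: signal drop marks cytotoxicity. Plated cells grew 12 h at 37 °C, 5% CO2, received 23 nL compound for 24 h, then got luciferase reagent, read after 12 min at RT.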
# PTHR1 ag – activates the human parathyroid hormone receptor PTHR1; Q03431; HEK293 GP2 PTHR1 cells, GloSensor cAMP luminescence, 1 h; Potency, µM (doses to about 115 µM), inactives show at the highest dose activation, usual class: activators; actives 0.075% (n = 410,000); AID 743266; further: nearly all actives have a fitted effect of over 55% in size
#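 HEK-293-derived GP2 cells expressing PTHR1 and a GloSensor cAMP reporter, 3,000/well, plated overnight, given luciferin plus IBMX (each 0.5 mM as added) for 1 h at 37 °C, then compound for 1 h at 37 °C. Luminescence was read after 15 min at room temperature.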
# * hit, by the source's call; i = inactive; ? = inconclusive; . = no result given; ! = not active in a repeat; [ ] = another dose, or the depositor's remark. The call rests on the fitted dose curve; in most records, active means well fitted curve in the direction sought with a large enough effect; inconclusive means small, poorly fitted or top-dose-only effect, or another doubt; inactive means no such curve, though single readings can be large; an effect the other way counts as inactive or inconclusive. Potency means the concentration at half of the fitted maximal effect.
SMILES,GLP-1R inv ag,GLP1R ag,GLP1R cytotox,PTHR1 ag
Cc1cccc(/C=c2\s/c(=C\C(=O)C(C)(C)C)[nH]c2=O)c1,8.9µM*,1%,?,i
CCCc1nc2ccccc2n2c(-c3cccc(C)c3)c3c(=O)n(C)c(=O)n(C)c3c12,6%,.,3%,-33%
COc1cc(OC)c(N(C)S(=O)(=O)c2cccc(C(=O)OCC(=O)c3c[nH]c4ccccc34)c2)cc1Cl,?,-13%,-2%[1.53 µM],-20%
CC(=O)Nc1ccc(NC(=O)Cn2cnc3c(cnn3C(C)(C)C)c2=O)cc1,16%,28%,-10%,7%[57.5 µM]
CC(C)(C)c1cc(C(=O)Nc2ccc(F)cc2)n(Cc2ccc(F)cc2)n1,2.8µM*,-5%,?,-40%
CCN(CC)CCCN1CC(O)=C(c2nc3ccccc3s2)C1=N,11µM*,5%,-5%,i
COc1ccc(NC(=O)c2sc3nc4c(cc3c2N)CN(Cc2ccccc2)CC4)c(OC)c1,?,.,7%,-30%
CCNC(=O)c1c(O)c2ccccc2[nH]c1=O,10µM*,4%,136%,-3%[57.5 µM]
CC1CCCN(C(=O)Cc2cn(Cc3cccc(Cl)c3)c3ccccc23)C1 (configuration not stated),?,-3%,-6%,-17%
CCCCSCCCNC(=O)c1cn(C)c2ccc(S(=O)(=O)N3CCCCCC3)cc2c1=O,11%,.,-9%,-15%
OC1(c2ccc(Cl)c(C(F)(F)F)c2)CCN(CCCC(c2ccc(F)cc2)c2ccc(F)cc2)CC1,.,-7%,.,.
Cc1nc(SCC(=O)NC(C)(C#N)C2CC2)c2c(-c3cccs3)csc2n1 (configuration not stated),6.3µM*,3%,-19%,-3%
O=C(Nc1cc(Cl)cc(Cl)c1)C(NCC1CCCO1)c1ccccc1 (configuration not stated),5µM*,-4%,-21%,i
Cc1ccc(S(=O)(=O)Nc2ccccc2C(=O)Nc2nc(-c3ccc(F)cc3)cs2)cc1,3.2µM*,-18%,?,-36%
CC(C)(C)c1ccc(CSc2nc3c(c(=O)[nH]2)CCCC3)cc1,2%,.,5%,i
Clc1ccc(CSc2ncnc3c2ncn3C2CCCCO2)cc1 (configuration not stated),11µM*,31%,0%,-28%
CCOC(=O)c1cccc(Nc2ncnc3ccc(C)cc23)c1,11µM*,4%,-16%,-27%
CCOc1ccc(CCNC(=O)Cn2c(C)c3cnn(-c4ccccc4)c(=O)c3c2C)cc1,14%,.,6%,i
Cc1cc2oc(=O)c(CC(=O)NCCc3ccccc3)c(C)c2c2occ(C(C)(C)C)c12,10µM*,.,-2%,i
CC1(Cc2ccccc2Cl)C(=O)Nc2ccc(OC(F)(F)F)cc21 (configuration not stated),10µM*,0%,4%,-13%
Cc1cccc(N/C=C/c2onc(C)c2[N+](=O)[O-])c1,1%,1%,2%,i
O=C(NCC(c1ccco1)N1CCCCC1)c1ccc(COc2ccc(Cl)cc2)cc1 (configuration not stated),2.8µM*,12%,-27%,-28%
CCCCC1=NN(C(=O)c2ccco2)C(O)(C(F)(F)F)C1 (configuration not stated),2.2µM*,6%,?,i
CCN(CC)CCCCN1c2ccccc2Sc2ccccc21,5µM*,-2%,?,?
CC(=O)c1c(C)nn(CC(=O)NC2CCCN(Cc3ccc(CC(C)C)cc3)C2)c1C (configuration not stated),11µM*,4%,2%,-21%
SMILES,GLP-1R inv ag,GLP1R ag,GLP1R cytotox,PTHR1 ag
CCOC(=O)C1=CN(Cc2cccc(F)c2)S(=O)(=O)NC1c1ccc2ccccc2c1 (configuration not stated),13µM*,-3%,-18%,-43%
CC(=O)CCc1ccc(OCC(O)CNCCOc2ccc(C)cc2)cc1 (configuration not stated),?,0%,4%,i
CC1(C(=O)NCc2ccccc2)Cc2c(-c3ccccc3)ccnc2O1 (configuration not stated),?,-4%,-28%,-63%
CCCN1C(=O)c2ccccc2NC1c1ccc(Cl)c(Cl)c1 (configuration not stated),11µM*,3%,-12%,-2%
O=C(NC1CCCCCC1)c1ccc(CS(=O)c2cccc(Cl)c2)o1 (configuration not stated),-7%,.,13%,-6%
COc1ccc(OC)c(-c2noc(N3CCN(c4cccc(C(F)(F)F)c4)CC3)n2)c1,?,1%,4%,i
